From the supplement of paper PMC12045047

System: primary human airway basal cells (HBEC, luciferase-transduced)
Assay: proliferation (luciferase bioluminescence) Z score relative to plate mean; higher = more proliferation / more cells, active = 1.96 or more
Details: donor: 1, library: ENZO Libraries, 4 days
Description: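 Primary human bronchial epithelial (airway basal) cells from two donors, lentivirally transduced with pHIV-Luc-ZsGreen, were seeded at 2000 cells/well in 384-well plates in FAD medium with ENZO or Prestwick library compounds and cultured for 4 days. Luciferin was then added and bioluminescence was read as a measure of cell number. Relative light units were converted to Z scores against the plate, and the mean of triplicate wells is reported.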

SMILES	proliferation (0.5 µM)	proliferation (5 µM)
O=C(O[C@@H]1Cc2c(O)cc(O)cc2O[C@@H]1c1cc(O)c(O)c(O)c1)c1cc(O)c(O)c(O)c1 [Epigallocatechin gallate]	0.183 (inactive)	-0.177 (inactive)
O=c1cc(-c2ccc(O)cc2)oc2cc(O)cc(O)c12 [Apigenin]	0.308 (inactive)	3.23 (active)
CCCC[C@@H](C=O)NC(=O)OC(C)(C)C	0.474 (inactive)	-0.0416 (inactive)
CC(C)C[C@H](NC(=O)[C@@H](O)[C@H](N)Cc1ccccc1)C(=O)O	-0.66 (inactive)	-0.519 (inactive)
N[C@H](C(=O)O)[C@@H]1CC(Cl)=NO1 [Acivicin]	-0.75 (inactive)	-1.56 (inactive)
CSCCC(C=O)NC(=O)C(CC(C)C)NC(=O)[C@H](CC(C)C)NC(C)=O (stereo not given in full) [Calpain Inhibitor II (ALLM)]	0.241 (inactive)	-0.104 (inactive)
CCCC(CCC)C(=O)O [Valproic acid]	-0.00583 (inactive)	-0.171 (inactive)
Cc1ccc(NC(=O)c2cccc(N(C)C)c2)cc1NC(=O)c1ccc(O)cc1	0.389 (inactive)	0.18 (inactive)
CC1CNc2c(cccc2S(=O)(=O)N[C@@H](CCCNC(=N)N)C(=O)N2CC[C@@H](C)C[C@@H]2C(=O)O)C1 (stereo not given in full) [Argatroban]	0.0616 (inactive)	-0.0211 (inactive)
COc1cc2nc(N3CCCN(C)CC3)nc(NC3CCN(Cc4ccccc4)CC3)c2cc1OC	-0.123 (inactive)	-0.996 (inactive)
